We go through three compounds from PubChem BioAssay (EPA / NIEHS).

The structures appear in SMILES notation. Active and inactive are the calls of the source. Rule for the calls: active = hit-call score of the fitted dose curve at least 0.9, where 1 is the maximum; inactive = score below 0.9.

Holding throughout (conditions): mRNA level, 48 h; actives raise or lower the signal
Read-out in experiment [1]: Cytochrome P450 (CYP24A1), CYP24A1 (gene 1591)
The experiment is described as follows: LTEA_HepaRG_CYP24A1: Life Technologies and Expression Analysis (LTEA) Assay for Cytochrome P450 (CYP24A1) using HepaRG (AID 2283478). An outline of the steps:
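mRNA of CYP24A1 quantified by TaqMan qRT-PCR (ACTB/GAPDH/POLR2A normalization) after 48 h chemical exposure of HepaRG cells, top concentration 100 uM, half-log steps, 0.5% DMSO vehicle, duplicates. Curves fitted bidirectionally against DMSO baseline.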

Read-out in experiment [2]: Cytochrome P450 (CYP1A2), CYP1A2 (gene 1544)
The experiment is described as follows: LTEA_HepaRG_CYP1A2: Life Technologies and Expression Analysis (LTEA) Assay for Cytochrome P450 (CYP1A2) using HepaRG (AID 2283479). An outline of the steps: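 CYP1A2 transcript measured by TaqMan qRT-PCR against three housekeeping genes after 48-hour chemical exposure of HepaRG cells. Eight-point half-log series topping at 100 uM in 0.5% DMSO, duplicates; gain or loss fitted relative to vehicle.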

Read-out in experiment [3]: cysteine-aspartic acid protease (CASP8), CASP8 (gene 841)
Nature of the experiment: LTEA_HepaRG_CASP8: Life Technologies and Expression Analysis (LTEA) Assay for cysteine-aspartic acid protease (CASP8) using HepaRG (AID 2283480). Put shortly: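 HepaRG, 48 h exposure, duplicate wells; 8 conc, half-log from 100 uM, 0.5% DMSO. Serum-free induction medium. CASP8 mRNA by TaqMan qRT-PCR, norm. ACTB/GAPDH/POLR2A; gain/loss fitted vs DMSO.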

Read-out in experiment [4]: Cytochrome P450 (CYP2B6), CYP2B6 (gene 1555)
The experiment is described as follows: LTEA_HepaRG_CYP2B6: Life Technologies and Expression Analysis (LTEA) Assay for Cytochrome P450 (CYP2B6) using HepaRG (AID 2283481). Put shortly:
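CYP2B6 transcript level quantified by qRT-PCR against three housekeeping genes, fitted bidirectionally relative to DMSO. HepaRG cultures received chemicals for 48 h, 8-point half-log series from 100 uM in 0.5% DMSO, duplicate wells, serum-free induction medium.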

Read-out in experiment [5]: Cytochrome P450 2C19 (Homo sapiens) (UniProt P33261)
The experiment is described as follows: LTEA_HepaRG_CYP2C19: Life Technologies and Expression Analysis (LTEA) Assay for CYP2C19 using HepaRG (AID 2283482). An outline of the steps: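 CYP2C19 transcript levels by qRT-PCR, normalized to three housekeeping genes, in HepaRG cells after 48 h chemical exposure. Eight-point half-log series topping at 100 uM, 0.5% DMSO vehicle. Increases and decreases both fitted against DMSO.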

Read-out in a further experiment: CYP2C8 (gene 1558)
Nature of the experiment: LTEA_HepaRG_CYP2C8: Life Technologies and Expression Analysis (LTEA) Assay for CYP2C8 using HepaRG (AID 2283483). Put shortly: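 CYP2C8 mRNA induction or loss, by qRT-PCR normalized to ACTB/GAPDH/POLR2A, is read in HepaRG cells after 48 h treatment. Concentrations run from 100 uM down in half-log dilutions, with 0.5% DMSO as vehicle and baseline.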

Read-out in another experiment: CYP2E1 (gene 1571)
Nature of the experiment: LTEA_HepaRG_CYP2E1: Life Technologies and Expression Analysis (LTEA) Assay for CYP2E1 using HepaRG (AID 2283485). Put shortly:
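HepaRG cells, plated 48 h, then exposed 48 h in serum-free induction medium to eight half-log concentrations from 100 uM in 0.5% DMSO, duplicate. CYP2E1 mRNA by qRT-PCR, normalized to ACTB/GAPDH/POLR2A; bidirectional fit versus DMSO.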

Read-out in another experiment: CYP4A11 (gene 1579)
The experiment is described as follows: LTEA_HepaRG_CYP4A11: Life Technologies and Expression Analysis (LTEA) Assay for CYP4A11 using HepaRG (AID 2283486). An outline of the steps: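 Readout is CYP4A11 transcript level by qRT-PCR, normalized to three housekeeping genes and fitted bidirectionally against 0.5% DMSO. Human HepaRG cells were treated 48 h, in duplicate, with an 8-point half-log series topping at 100 uM.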

Read-out in experiment [6]: Cytochrome P450 3A4 (Homo sapiens) (UniProt P08684)
The experiment is described as follows: LTEA_HepaRG_CYP3A4: Life Technologies and Expression Analysis (LTEA) Assay for CYP3A4 using HepaRG (AID 2283487). Put shortly:
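Differentiated HepaRG cells, plated 48 h, then dosed 48 h in serum-free induction medium with 0.5% DMSO, 8 half-log concentrations up to 100 uM, duplicate. CYP3A4 mRNA by qRT-PCR, normalized to ACTB/GAPDH/POLR2A; bidirectional fit versus DMSO.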

Read-out in experiment [7]: DNA damage-inducible transcript 3 (DDIT3), DDIT3 (gene 1649)
Nature of the experiment: LTEA_HepaRG_DDIT3: Life Technologies and Expression Analysis (LTEA) Assay for DNA damage-inducible transcript 3 (DDIT3) using HepaRG (AID 2283488). Put shortly:
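HepaRG cells, 48 h after plating, exposed 48 h in serum-free induction medium to 8 half-log concentrations up to 100 uM in 0.5% DMSO, in duplicate. DDIT3 mRNA measured by TaqMan qRT-PCR, normalized to ACTB, GAPDH and POLR2A. Fitted bidirectionally against DMSO.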

Read-out in experiment [8]: Pro-epidermal growth factor (Homo sapiens) (UniProt P01133)
Nature of the experiment: LTEA_HepaRG_EGF: Life Technologies and Expression Analysis (LTEA) Assay for Epidermal growth factor (EGF) using HepaRG (AID 2283489). An outline of the steps: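 EGF transcript measured by Fluidigm TaqMan qRT-PCR with three housekeeping genes for normalization, 48 h after dosing HepaRG cultures in duplicate (top 100 uM, half-log steps, 0.5% DMSO vehicle). Gain or loss relative to DMSO fitted.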

Read-out in experiment [9]: Early growth response protein 1 (EGR1) transcription factor, EGR1 (gene 1958)
Nature of the experiment: LTEA_HepaRG_EGR1: Life Technologies and Expression Analysis (LTEA) Assay for Early growth response protein 1 (EGR1) transcription factor using HepaRG (AID 2283490). Put shortly:
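Read-out is EGR1 mRNA level by qRT-PCR, normalized to three housekeeping genes and analysed for gain or loss of signal against 0.5% DMSO. Source cells: human HepaRG, treated 48 h at up to 100 uM in half-log dilutions.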

Read-out in experiment [10]: Ezrin (EZR), EZR (gene 7430)
The experiment is described as follows: LTEA_HepaRG_EZR: Life Technologies and Expression Analysis (LTEA) Assay for Ezrin (EZR) using HepaRG (AID 2283491). Put shortly: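 EZR transcript levels came from Fluidigm qRT-PCR and were normalized to three housekeeping genes after 48 h chemical exposure of HepaRG cells. Dosing used an 8-point half-log series with a 100 uM top concentration in 0.5% DMSO, tested in duplicate; both directions were fitted versus vehicle.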

Read-out in experiment [11]: Cytochrome P450 3A7 (Homo sapiens) (UniProt P24462)
Nature of the experiment: LTEA_HepaRG_CYP3A7: Life Technologies and Expression Analysis (LTEA) Assay for CYP3A7 using HepaRG (AID 2283492). An outline of the steps:
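CYP3A7 transcript measured by qRT-PCR (ACTB, GAPDH, POLR2A normalization) after 48 h chemical exposure of HepaRG cells in duplicate. Eight half-log concentrations, maximum 100 uM, 0.5% DMSO vehicle; bidirectional curve fitting against DMSO baseline.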

Read-out in another experiment: CYP3A5 (gene 1577)
The experiment is described as follows: LTEA_HepaRG_CYP3A5: Life Technologies and Expression Analysis (LTEA) Assay for CYP3A5 using HepaRG (AID 2283493). Put shortly:
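HepaRG cells, plated 48 h then in serum-free induction medium, dosed in duplicate for 48 h with eight half-log concentrations up to 100 uM in 0.5% DMSO. Gene mRNA by Fluidigm TaqMan qRT-PCR, normalized to ACTB, GAPDH, POLR2A.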

Read-out in experiment [12]: Fatty Acid-Binding Protein 1 (FABP1), FABP1 (gene 2168)
Nature of the experiment: LTEA_HepaRG_FABP1: Life Technologies and Expression Analysis (LTEA) Assay for Fatty Acid-Binding Protein 1 (FABP1) using HepaRG (AID 2283494). Put shortly: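 HepaRG, 48 h post-plating switched to serum-free induction medium, then dosed 48 h (duplicate, 8 pts, ≤100 uM, 0.5% DMSO). RNA → Fluidigm TaqMan qRT-PCR, FABP1 normed to ACTB/GAPDH/POLR2A. Bidirectional curve fit vs DMSO.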

Read-out in experiment [13]: Cytochrome P450 7A1 (Homo sapiens) (UniProt P22680)
The experiment is described as follows: LTEA_HepaRG_CYP7A1: Life Technologies and Expression Analysis (LTEA) Assay for Cytochrome P450 7A1 (CYP7A1) using HepaRG (AID 2283496). An outline of the steps: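 HepaRG cells plated 48 h, then switched to serum-free induction medium and exposed in duplicate for 48 h to 8-point half-log series from 100 uM in 0.5% DMSO. CYP7A1 mRNA by qRT-PCR (TaqMan), normalized to ACTB/GAPDH/POLR2A; bidirectional fit versus DMSO.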

Read-out in experiment [14]: Glutathione S-Transferase (GSTA2), GSTA2 (gene 2939)
Nature of the experiment: LTEA_HepaRG_GSTA2: Life Technologies and Expression Analysis (LTEA) Assay for Glutathione S-Transferase (GSTA2) using HepaRG (AID 2283497). An outline of the steps:
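HepaRG, 48 h dosing, 8-pt half-log CRC from 100 uM, 0.5% DMSO vehicle, n=2; RNA → Fluidigm TaqMan qRT-PCR; GSTA2 vs ACTB/GAPDH/POLR2A; gain/loss fit vs DMSO.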

Read-out in the next experiment: CYP2C9 (gene 1559)
The experiment is described as follows: LTEA_HepaRG_CYP2C9: Life Technologies and Expression Analysis (LTEA) Assay for CYP2C9 using HepaRG (AID 2283484). An outline of the steps:
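Cells plated 48 h, switched to serum-free induction medium, then treated in duplicate for 48 h at eight concentrations (max 100 uM, 0.5% DMSO). RNA then analysed by qRT-PCR for CYP2C9; curves fitted in both directions relative to DMSO.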

Read-out in experiment [15]: Cytochrome P450 4A22 (Homo sapiens) (UniProt Q5TCH4)
The experiment is described as follows: LTEA_HepaRG_CYP4A22: Life Technologies and Expression Analysis (LTEA) Assay for Cytochrome P450 4A22 (CYP4A22) using HepaRG (AID 2283495). Put shortly:
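Gene expression measured by qRT-PCR against three housekeeping genes (ACTB, GAPDH, POLR2A), with gain or loss fitted relative to 0.5% DMSO vehicle. HepaRG cultures received 48 h chemical treatment, top concentration 100 uM, half-log steps, duplicate wells.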

Chain of Cytochrome P450 2C19 (Homo sapiens) (P33261 whole entry, looked up): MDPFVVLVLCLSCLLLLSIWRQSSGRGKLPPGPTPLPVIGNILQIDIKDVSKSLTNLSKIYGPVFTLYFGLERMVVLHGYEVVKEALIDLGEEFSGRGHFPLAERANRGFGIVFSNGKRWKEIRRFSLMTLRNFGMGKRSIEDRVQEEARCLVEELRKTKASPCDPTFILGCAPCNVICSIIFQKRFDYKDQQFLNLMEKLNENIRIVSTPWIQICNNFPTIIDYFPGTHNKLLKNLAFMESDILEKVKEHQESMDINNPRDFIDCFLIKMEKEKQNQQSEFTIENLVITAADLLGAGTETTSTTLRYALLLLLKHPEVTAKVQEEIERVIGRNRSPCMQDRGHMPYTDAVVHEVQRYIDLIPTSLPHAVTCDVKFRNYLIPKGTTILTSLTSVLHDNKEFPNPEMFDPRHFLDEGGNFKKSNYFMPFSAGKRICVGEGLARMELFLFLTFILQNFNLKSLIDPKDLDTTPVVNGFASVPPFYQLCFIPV
Chain of Cytochrome P450 3A7 (Homo sapiens) (P24462 whole entry, looked up): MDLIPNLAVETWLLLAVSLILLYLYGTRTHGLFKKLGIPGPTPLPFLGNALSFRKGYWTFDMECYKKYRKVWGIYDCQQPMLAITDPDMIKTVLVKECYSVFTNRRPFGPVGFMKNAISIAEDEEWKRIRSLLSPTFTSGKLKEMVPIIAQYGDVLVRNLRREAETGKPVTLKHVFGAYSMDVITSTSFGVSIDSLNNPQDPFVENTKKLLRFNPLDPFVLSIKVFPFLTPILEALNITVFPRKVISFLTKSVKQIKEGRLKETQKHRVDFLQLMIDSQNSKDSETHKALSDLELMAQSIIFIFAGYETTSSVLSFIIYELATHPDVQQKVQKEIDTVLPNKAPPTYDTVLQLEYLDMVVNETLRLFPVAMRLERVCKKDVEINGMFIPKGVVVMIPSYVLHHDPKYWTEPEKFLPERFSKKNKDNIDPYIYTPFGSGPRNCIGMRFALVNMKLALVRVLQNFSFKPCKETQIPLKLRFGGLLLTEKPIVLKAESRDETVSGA
Chain of Cytochrome P450 3A4 (Homo sapiens) (P08684 whole entry, looked up): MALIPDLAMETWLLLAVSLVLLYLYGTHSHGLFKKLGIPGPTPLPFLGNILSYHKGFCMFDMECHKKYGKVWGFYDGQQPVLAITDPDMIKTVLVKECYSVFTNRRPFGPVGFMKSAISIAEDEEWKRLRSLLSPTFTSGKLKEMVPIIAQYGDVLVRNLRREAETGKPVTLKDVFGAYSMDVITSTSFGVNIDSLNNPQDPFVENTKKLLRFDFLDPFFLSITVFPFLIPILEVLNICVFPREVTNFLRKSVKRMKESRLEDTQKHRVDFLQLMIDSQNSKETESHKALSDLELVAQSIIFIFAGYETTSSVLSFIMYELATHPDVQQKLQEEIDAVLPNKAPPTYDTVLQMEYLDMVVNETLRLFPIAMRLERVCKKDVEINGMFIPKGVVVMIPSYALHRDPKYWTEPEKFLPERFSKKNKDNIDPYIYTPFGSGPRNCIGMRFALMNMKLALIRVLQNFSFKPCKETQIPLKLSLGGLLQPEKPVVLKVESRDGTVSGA

Turning to `c1ccc2ncccc2c1`, the compound was classed as inactive (in experiment [1]; in [2]; in experiment [3]; in experiment [5]; with CYP2E1 (gene 1571); with CYP4A11 (gene 1579)). For the same compound, the call in [6], in experiment [7], in [8], in experiment [9], in experiment [10] and in [11] was inactive. Moreover, the compound was classed as inactive (with CYP3A5 (gene 1577); in experiment [12]; in [13]; in experiment [14]). The results for the AC50 (in [4]; in the experiment with CYP2C8 (gene 1558)) were 50 µM (active) and 36.2 µM (active), respectively.
For the compound `c1ccc(C(O[C@@H]2CCCN(CCc3ccc4c(c3)OCO4)C2)c2ccccc2)cc1`, the result in experiment [1], in experiment [8] and in experiment [10] was inactive. The AC50 is 12.2 µM (active) in experiment [2]; 78.6 µM (active) in experiment [3]; 72 µM (active) in experiment [4]; 79 µM (active) in [5]; 77.1 µM (active) with CYP2C8 (gene 1558); 85.2 µM (active) with CYP2C9 (gene 1559). For the same compound, the AC50 was 50 µM (active) with CYP2E1 (gene 1571); 59.7 µM (active) with CYP4A11 (gene 1579); 84.1 µM (active) in experiment [9]; 81.9 µM (active) with CYP3A5 (gene 1577); 79.1 µM (active) in experiment [12]; 83.6 µM (active) in [13]. Moreover, the AC50 in experiment [14] was 79.1 µM (active).
Take `CC(C)CC(C)O` (configuration not stated): the compound was called inactive (in [1]; in experiment [3]; in experiment [4]; in experiment [5]; with CYP2C8 (gene 1558); with CYP2C9 (gene 1559)). Moreover, the call (in the experiment with CYP2E1 (gene 1571); with CYP4A11 (gene 1579); in experiment [8]; in [9]; in experiment [10]; in [11]) was inactive. Further, the compound was called inactive (in the experiment with CYP3A5 (gene 1577); in experiment [12]; in experiment [15]; in [13]; in experiment [14]). In addition, the AC50 in experiment [2] was 50 µM (active).
